Measurements reported in article PMC6212833.
The campaign covered roughly 2,000 compounds. About 15 (0.8%) showed an effect of 50% or more. Many of the other results were omitted from the sample, so strong results are more common in it than they were.

Test system: Balamuthia mandrillaris (ATCC PRA-291) trophozoites, axenic culture
Experiment: primary screen, percent inhibition; higher = more effect of the substance;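 also: 0% = vehicle wells and 100% = lysate wells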
Conditions: 20 µM
Method: Screening of a clinically approved library of compounds, compiled by the Small Molecule Discovery Center (SMDC) at the UCSF, was completed at 20 µM in 0.2% DMSO. All 2,177 drugs in the library were stored as 10 mM stocks dissolved in 100% DMSO (Sigma-Aldrich) at −20°C. B. mandrillaris amoebae were resuspended in axenic medium and distributed into opaque 384-well plates (Corning) at a density of 3,000 amoebae per well using a BioMek NX liquid handler. Negative-control wells were treated with vehicle only (0.2% DMSO in axenic medium), and positive-control wells simulating total destruction of amoebae were seeded with amoeba lysate generated by 3 consecutive freeze-thaw cycles. Following 72 h of incubation, 30 µl of CellTiter Glo reagent (CTG; Promega) was added to each well. The luminescence was measured with a Promega GloMax-Multi+ plate reader at 2, 4, and 8 h after CTG addition. […] The B-score, representing a plate-based statistical approach for correcting row, column, and edge effects, was also calculated for each compound in the library (75).

Compound	% Inhibition [%]
CC[C@H]1OC(=O)[C@H](C)[C@@H](O[C@H]2C[C@@](C)(OC)[C@@H](O)[C@H](C)O2)[C@H](C)[C@@H](O[C@@H]2O[C@H](C)C[C@H](N(C)C)[C@H]2O)[C@](C)(OC)C[C@@H](C)C(=O)[C@H](C)[C@@H](O)[C@]1(C)O	8.87
Cc1c(N(C)C)c(=O)n(-c2ccccc2)n1C	29.7
COc1cc(N)c(Cl)cc1C(=O)N[C@@H]1CCN(CCCOc2ccc(F)cc2)C[C@@H]1OC	1.93
C[C@]12C=CC(=O)C=C1CCC1C2[C@@H](O)C[C@@]2(C)C1CC[C@]2(O)C(=O)COP(=O)(O)O (some centres unmarked)	5.73
CCC(=O)OCC(=O)[C@@]1(OC(=O)CC)[C@H](C)CC2C3C([C@@H](O)C[C@@]21C)[C@@]1(C)C=CC(=O)C=C1C[C@H]3Cl (some centres unmarked)	13.3
CN1[C@@H]2C[C@@H](OC(=O)[C@H](CO)c3ccccc3)C[C@H]1[C@@H]1O[C@@H]12	20.7
CO/N=C(\C(=O)NC1C(=O)N2C(C(=O)OCOC(=O)C(C)(C)C)=C(/C=C\c3scnc3C)CSC12)c1csc(N)n1 (centres unmarked)	-4.68
O=C(NCCCN1CCOCC1)c1ccc(Cl)cc1	17.5
O=C(O)c1ccc[n+]([O-])c1	20.7
CC(CCc1ccc(O)cc1)NCC(O)c1ccc(O)cc1 (centres unmarked)	-1.52
C[N+]1(C)C2CC(OC(=O)[C@@H](CO)c3ccccc3)CC1C1OC12 (some centres unmarked)	15.9
O=C(O)c1cccnc1Nc1cccc(C(F)(F)F)c1	25.3
NC[C@H](O)c1ccc(O)c(O)c1 [130720-L3]	14.8
CCOC(=O)c1ncn2c1CN(C)C(=O)c1cc(F)ccc1-2	7.85
CN1CCN(C(=O)O[C@H]2c3nccnc3C(=O)N2c2ccc(Cl)cn2)CC1	9.05
CO/N=C(/C(=O)NC1C(=O)N2C(C(=O)O)=C(COC(N)=O)CSC12)c1ccco1 (centres unmarked)	41.1
CNCCC[C@]12CC[C@H](c3ccccc31)c1ccccc12	23.8
Nc1c2c(nc3ccccc13)CCCC2	30.5
CC(=O)Oc1cc(C(C)C)c(OCCN(C)C)cc1C	24.8

Compound	% Inhibition [%]
CN/C(=C/[N+](=O)[O-])NCCSCc1ccc(CN(C)C)o1	7.74
N[C@@H](CSSC[C@H](N)C(=O)O)C(=O)O	-0.0671
Cc1cccc(C)c1NC(=O)C1CCCCN1C (centres unmarked)	13.3
NCCCC(N)C(=O)O (centres unmarked) [131504-L4]	14.1
NC(=O)[C@@H]1CCCN1C(=O)[C@H](Cc1cnc[nH]1)NC(=O)[C@@H]1CCC(=O)N1	9.33
CCCCCN(C)CCC(O)(P(=O)(O)O)P(=O)(O)O [756736-L2]	25.4
O=C(O)CCCCC(=O)O	25.4
Nc1ccc(S(=O)(=O)O)cc1	31.3
CCN(C)C(=O)Oc1cccc([C@H](C)N(C)C)c1 [756883-L2]	25.9
CN/C(=C\[N+](=O)[O-])NCCSCc1ccc(CN(C)C)o1	68.1
CCN[C@@H](C)Cc1cccc(C(F)(F)F)c1	20.1
Cc1ccccc1C(OCCN(C)C)c1ccccc1 (centres unmarked)	-5.39
C/C(=C\C(=O)OCCCCCCCCC(=O)O)C[C@@H]1OC[C@H](C[C@@H]2O[C@H]2[C@@H](C)[C@H](C)O)[C@@H](O)[C@H]1O	26.3
CC(=O)N[C@@H](CS)C(=O)O [129971-L5]	0.0866
NC[C@H]1O[C@H](O[C@H]2[C@H](O)[C@@H](O[C@H]3O[C@H](CO)[C@@H](O)[C@H](N)[C@H]3O)[C@H](N)C[C@@H]2N)[C@H](O)[C@@H](O)[C@@H]1O	16
CC(C)c1nc(N(C)S(C)(=O)=O)nc(-c2ccc(F)cc2)c1/C=C/[C@@H](O)C[C@@H](O)CC(=O)O	35.4
CO/N=C(\C(=O)N[C@@H]1C(=O)N2C(C(=O)O)=C(CSc3nc(=O)c(=O)[nH]n3C)CS[C@@H]12)c1csc(N)n1	13.4
COc1ccc(-n2nc(CCC(=O)N(C)O)cc2-c2ccc(Cl)cc2)cc1	16
CN/C(=C\[N+](=O)[O-])NCCSCc1csc(CN(C)C)n1	23.7
